This is part of a sample that, as a whole, favours compounds with a hit. Of some 79,000 tested, about 15% had one in any assay. The source made the active and inactive calls. No stated cut-off is given here; in the data, active means growth inhibition above about 70%; inactive means the rest.
Assays:
[1] = NCI Yeast Anticancer Drug Screen. Data for the rad52 strain (AID 147);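 further: 0% = growth of vehicle-treated control cultures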; conditions: S. cerevisiae rad52 mutant growth inhibition, hits give high values
How it was run: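 Screen used a yeast mutant impaired in DNA repair. After compound exposure, growth was measured. Values reflect inhibition compared with vehicle-treated cells.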

[2] = NCI Yeast Anticancer Drug Screen. Data for the wt1 strain (AID 149);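 further: 0% = growth of vehicle-treated wt1 cultures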; conditions: S. cerevisiae wt1 strain (SPY 50644) growth inhibition, hits give high values
How it was run: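 Measured: growth of wt1 yeast under compound versus vehicle treatment, reported as inhibition.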

[3] = NCI Yeast Anticancer Drug Screen. Data for the rad50EPP+ strain (AID 151);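 further: 0% = growth of vehicle-treated control cultures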; conditions: S. cerevisiae rad50 mutant strain, hits give high values
How it was run: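 Exposing the rad50EPP+ strain to each compound, growth was compared with vehicle-only cultures to give inhibition.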

[4] = NCI Yeast Anticancer Drug Screen. Data for the rad50 strain (AID 155);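 further: 0% = growth of vehicle-only cultures of the same strain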; conditions: S. cerevisiae rad50 strain growth inhibition, hits give high values
How it was run: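 Growth of the mutant yeast was measured after compound exposure and referenced to vehicle-treated cultures.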

[5] = NCI Yeast Anticancer Drug Screen. Data for the mec2-1 strain (AID 157); conditions: S. cerevisiae mec2-1 strain, hits give high values
How it was run: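 Readout is yeast growth inhibition, normalised to vehicle-treated controls, in the mec2-1 strain exposed to compound.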

[6] = NCI Yeast Anticancer Drug Screen. Data for the rad14 strain (AID 159);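 further: 0% = growth of vehicle-treated control cultures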; conditions: S. cerevisiae rad14 strain growth inhibition, hits give high values
How it was run: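 Here, inhibition of yeast growth was measured after compound exposure, using a strain with a genetic defect in DNA damage repair and vehicle-treated cultures as the reference.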

[7] = NCI Yeast Anticancer Drug Screen. Data for the sgs1 mgt1 strain (AID 161);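 further: 0% = growth of cultures given vehicle only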; conditions: S. cerevisiae sgs1 mgt1 strain, hits give high values
How it was run: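 Percent growth inhibition was derived by comparing compound-exposed mutant yeast with vehicle-exposed cultures. The strain carries alterations in DNA damage repair.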

[8] = NCI Yeast Anticancer Drug Screen. Data for the CLN2oe strain (AID 163);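 further: 0% = growth of vehicle-only control cultures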; conditions: S. cerevisiae CLN2oe strain, hits give high values
How it was run: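 Values reflect how much compound exposure reduced yeast growth, referenced to vehicle-exposed cells. Assay organism is a strain with a defined genetic change affecting cell-cycle control.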

[9] = NCI Yeast Anticancer Drug Screen. Data for the cln2 rad14 strain (AID 165);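 further: 0% = growth equal to vehicle treated cultures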; conditions: S. cerevisiae cln2 rad14 strain, hits give high values
How it was run: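 Relative to vehicle controls, growth inhibition of compound-treated cln2 rad14 yeast was recorded.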

[10] = NCI Yeast Anticancer Drug Screen. Data for the bub3 strain (AID 167); conditions: S. cerevisiae bub3 mutant strain, hits give high values
How it was run: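 Whole-cell yeast assay. The mutant strain was incubated with compounds, and growth inhibition was determined by comparison with vehicle-treated cells.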

[11] = NCI Yeast Anticancer Drug Screen. Data for the wt2 strain (AID 169);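 further: 0% = growth of vehicle-treated yeast cultures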; conditions: S. cerevisiae wt2 strain growth inhibition, hits give high values
How it was run: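 Values express reduction in yeast growth under compound treatment, referenced to vehicle-treated cells.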

[12] = NCI Yeast Anticancer Drug Screen. Data for the mlh1 strain (AID 171);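 further: 0% = growth of vehicle-treated control cultures of the same strain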; conditions: S. cerevisiae mlh1 strain growth inhibition, hits give high values
How it was run: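 Steps: expose the defined-mutant yeast strain to compound; expose a parallel culture to vehicle; measure growth; express compound effect as inhibition relative to the vehicle culture.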

[13] = NCI Yeast Anticancer Drug Screen. Data for the sgs1 strain (AID 173);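 further: 0% = growth of vehicle-only control cultures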; conditions: S. cerevisiae sgs1 mutant, hits give high values
How it was run: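 Treat defined-mutant yeast with compound; measure growth; calculate inhibition relative to vehicle-treated cells.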

[14] = NCI Yeast Anticancer Drug Screen. Data for the mlh1 rad18 strain (AID 175); conditions: S. cerevisiae mlh1 rad18 strain growth inhibition, hits give high values
How it was run: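 Test agents were incubated with a yeast strain of defined genotype (DNA damage repair defect). Inhibition of growth was derived by comparison with vehicle-exposed cultures.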

[15] = NCI Yeast Anticancer Drug Screen. Data for the rad18 strain (AID 177); conditions: S. cerevisiae rad18 mutant growth inhibition, hits give high values
How it was run: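 A genetically defined yeast mutant impaired in DNA damage repair was treated with test compounds, then its growth was measured against cultures receiving vehicle alone.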

[16] = at 5.0 µM (retest, dose inferred, filed as 0.5)
[17] = at 50.0 µM (retest, dose inferred, filed as 5.0)

Measured: growth inhibition

Cc1ccccc1NC(=O)Cc1csc(N/N=C2\NC(=O)/C(=C/c3cccc([N+](=O)[O-])c3)S2)n1
active: [7]; at 50.0 µM 79% | [13]; at 100.0 µM 70%
inactive: [1]; at 1.2 µM 2% | [1]; at 3.7 µM 5% | [1]; at 11.0 µM 13% | [1]; at 33.0 µM 24% | [1]; at 100.0 µM 49% | [2]; at 1.2 µM 3% | [2]; at 3.7 µM 6% | [2]; at 11.0 µM 4% | [2]; at 33.0 µM 11% | [2]; at 100.0 µM 26% | [3]; at 1.2 µM 4% | [3]; at 3.7 µM 9% | [3]; at 11.0 µM 15% | [3]; at 33.0 µM 39% | [3]; at 100.0 µM 51% | [4]; at 1.2 µM -4% | [4]; at 3.7 µM -11% | [4]; [16] 8% | [4]; at 11.0 µM -6% | [4]; at 33.0 µM 24% | [4]; [17] 10% | [4]; at 50.0 µM 64.1% | [4]; at 100.0 µM 50% | [5]; at 1.2 µM 4% | [5]; at 3.7 µM 2% | [5]; [16] 8% | [5]; at 11.0 µM 5% | [5]; at 33.0 µM 12% | [5]; [17] 13% | [5]; at 50.0 µM 32.1% | [5]; at 100.0 µM 23% | [6]; at 1.2 µM 4% | [6]; at 3.7 µM 2% | [6]; at 11.0 µM 8% | [6]; at 33.0 µM 16% | [6]; at 100.0 µM 22% | [7]; [16] -1% | [7]; [17] 22% | [8]; at 1.2 µM 0% | [8]; at 3.7 µM 0% | [8]; at 11.0 µM -4% | [8]; at 33.0 µM 1% | [8]; at 100.0 µM 17% | [9]; [16] -16% | [9]; [17] 28% | [9]; at 50.0 µM 21.6% | [10]; at 1.2 µM -1% | [10]; at 3.7 µM -1% | [10]; [16] -25% | [10]; at 11.0 µM 0% | [10]; at 33.0 µM 15% | [10]; [17] 69% | [10]; at 50.0 µM 66.2% | [10]; at 100.0 µM 32% | [11]; at 1.2 µM 2% | [11]; at 3.7 µM 3% | [11]; at 11.0 µM 5% | [11]; at 33.0 µM 17% | [11]; at 100.0 µM 46% | [12]; at 1.2 µM 1% | [12]; at 3.7 µM 4% | [12]; at 11.0 µM 6% | [12]; at 33.0 µM 20% | [12]; at 100.0 µM 51% | [13]; at 1.2 µM 5% | [13]; at 3.7 µM 6% | [13]; at 11.0 µM 8% | [13]; at 33.0 µM 40% | [14]; [16] 13% | [14]; [17] 42% | [14]; at 50.0 µM 60.5% | [15]; at 1.2 µM -2% | [15]; at 3.7 µM -3% | [15]; at 11.0 µM 6% | [15]; at 33.0 µM 32% | [15]; at 100.0 µM 59%

Nc1cc(F)cc2c1-c1ccc(F)cc1C2
inactive: [1]; at 1.2 µM -1% | [1]; at 3.7 µM -1% | [1]; at 11.0 µM 3% | [1]; at 33.0 µM 30% | [2]; at 1.2 µM -3% | [2]; at 3.7 µM -4% | [2]; at 11.0 µM -4% | [2]; at 33.0 µM 10% | [3]; at 1.2 µM 3% | [3]; at 3.7 µM 10% | [3]; at 11.0 µM 25% | [4]; at 1.2 µM 6% | [4]; at 3.7 µM -41% | [4]; [16] 1% | [4]; at 11.0 µM 33% | [4]; at 33.0 µM 47% | [4]; [17] 60% | [5]; at 1.2 µM -1% | [5]; at 3.7 µM 1% | [5]; [16] 2% | [5]; at 11.0 µM 2% | [5]; at 33.0 µM 23% | [5]; [17] 18% | [6]; at 1.2 µM 4% | [6]; at 3.7 µM 5% | [6]; at 11.0 µM 9% | [6]; at 33.0 µM 27% | [7]; [16] -5% | [7]; [17] 7% | [8]; at 1.2 µM -10% | [8]; at 3.7 µM -9% | [8]; at 11.0 µM -1% | [8]; at 33.0 µM 7% | [9]; [16] 0% | [9]; [17] 40% | [11]; at 1.2 µM -3% | [11]; at 3.7 µM 5% | [11]; at 11.0 µM -3% | [11]; at 33.0 µM 15% | [12]; at 1.2 µM -4% | [12]; at 3.7 µM -3% | [12]; at 11.0 µM -3% | [12]; at 33.0 µM 14% | [13]; at 1.2 µM -3% | [13]; at 3.7 µM 0% | [13]; at 11.0 µM 6% | [13]; at 33.0 µM 46% | [15]; at 1.2 µM -1% | [15]; at 3.7 µM 4% | [15]; at 11.0 µM 7% | [15]; at 33.0 µM 49%
active: [1]; at 100.0 µM 92% | [2]; at 100.0 µM 90% | [3]; at 33.0 µM 90% | [3]; at 100.0 µM 95% | [4]; at 50.0 µM 87% | [4]; at 100.0 µM 92% | [5]; at 50.0 µM 74.6% | [5]; at 100.0 µM 91% | [6]; at 100.0 µM 94% | [7]; at 50.0 µM 77% | [8]; at 100.0 µM 72% | [9]; at 50.0 µM 78.5% | [11]; at 100.0 µM 89% | [12]; at 100.0 µM 92% | [13]; at 100.0 µM 93% | [15]; at 100.0 µM 94%

Oc1ccc(C=Nc2ccccc2O)cc1
inactive: [1]; at 1.2 µM 34% | [1]; at 3.7 µM 52% | [1]; at 11.0 µM 56% | [2]; at 1.2 µM 28% | [2]; at 3.7 µM 28% | [2]; at 11.0 µM 25% | [2]; at 33.0 µM 27% | [2]; at 100.0 µM 39% | [3]; at 1.2 µM 35% | [3]; at 3.7 µM 68% | [4]; at 1.2 µM 68% | [4]; [16] 13% | [5]; at 1.2 µM 23% | [5]; at 3.7 µM 29% | [5]; [16] 26% | [5]; at 11.0 µM 33% | [5]; at 33.0 µM 44% | [5]; [17] 14% | [5]; at 50.0 µM 23% | [5]; at 100.0 µM 65% | [6]; at 1.2 µM 17% | [6]; at 3.7 µM 16% | [6]; at 11.0 µM 20% | [6]; at 33.0 µM 25% | [6]; at 100.0 µM 38% | [7]; [16] 15% | [7]; [17] 42% | [7]; at 50.0 µM 28.8% | [8]; at 1.2 µM 47% | [8]; at 3.7 µM 58% | [8]; at 11.0 µM 60% | [8]; at 33.0 µM 56% | [8]; at 100.0 µM 64% | [9]; [16] 11% | [9]; [17] 31% | [9]; at 50.0 µM 1.55% | [11]; at 1.2 µM 25% | [11]; at 3.7 µM 30% | [11]; at 11.0 µM 33% | [11]; at 33.0 µM 43% | [11]; at 100.0 µM 65% | [12]; at 1.2 µM 32% | [12]; at 3.7 µM 45% | [12]; at 11.0 µM 36% | [12]; at 33.0 µM 45% | [13]; at 1.2 µM 32% | [13]; at 3.7 µM 36% | [13]; at 11.0 µM 37% | [13]; at 33.0 µM 51% | [13]; at 100.0 µM 67% | [14]; [16] 48% | [15]; at 1.2 µM 61%
active: [1]; at 33.0 µM 75% | [1]; at 100.0 µM 88% | [3]; at 11.0 µM 90% | [3]; at 33.0 µM 90% | [3]; at 100.0 µM 94% | [4]; at 3.7 µM 85% | [4]; at 11.0 µM 81% | [4]; at 33.0 µM 84% | [4]; [17] 80% | [4]; at 50.0 µM 78.8% | [4]; at 100.0 µM 90% | [12]; at 100.0 µM 73% | [14]; [17] 86% | [14]; at 50.0 µM 70% | [15]; at 3.7 µM 78% | [15]; at 11.0 µM 76% | [15]; at 33.0 µM 75% | [15]; at 100.0 µM 85%

Source: PubChem BioAssay (NCI)
